Assay results taken from PubChem BioAssay AID488969 (Vanderbilt High Throughput Screening Facility, 2010).
The full ranking holds about 110,000 compounds; the median of “z-score” is about -0.1, and the highest 2% start at about 2. For the sample, the highest values were picked, then their nearest neighbours and some compounds at random. Activity calls are given as the source filed them.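 How the source made its calls: active means z-score in the third read window above 3 or below -3; inactive means the rest.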

target: Metabotropic glutamate receptor 8 (Rattus norvegicus) (UniProt P70579); assay: mGluR8 Gi/Go-coupled signaling modulation – cell-based, rat, thallium flux, HTS, primary screen (AID 488969); conditions: HEK293 rat mGluR8, GIRK (G protein-gated inwardly rectifying potassium channel) thallium flux, FluoZin2; at 10 µM; stronger effect = higher value; submaximal glutamate (EC20) added with thallium
Sequence (P70579 whole entry, looked up): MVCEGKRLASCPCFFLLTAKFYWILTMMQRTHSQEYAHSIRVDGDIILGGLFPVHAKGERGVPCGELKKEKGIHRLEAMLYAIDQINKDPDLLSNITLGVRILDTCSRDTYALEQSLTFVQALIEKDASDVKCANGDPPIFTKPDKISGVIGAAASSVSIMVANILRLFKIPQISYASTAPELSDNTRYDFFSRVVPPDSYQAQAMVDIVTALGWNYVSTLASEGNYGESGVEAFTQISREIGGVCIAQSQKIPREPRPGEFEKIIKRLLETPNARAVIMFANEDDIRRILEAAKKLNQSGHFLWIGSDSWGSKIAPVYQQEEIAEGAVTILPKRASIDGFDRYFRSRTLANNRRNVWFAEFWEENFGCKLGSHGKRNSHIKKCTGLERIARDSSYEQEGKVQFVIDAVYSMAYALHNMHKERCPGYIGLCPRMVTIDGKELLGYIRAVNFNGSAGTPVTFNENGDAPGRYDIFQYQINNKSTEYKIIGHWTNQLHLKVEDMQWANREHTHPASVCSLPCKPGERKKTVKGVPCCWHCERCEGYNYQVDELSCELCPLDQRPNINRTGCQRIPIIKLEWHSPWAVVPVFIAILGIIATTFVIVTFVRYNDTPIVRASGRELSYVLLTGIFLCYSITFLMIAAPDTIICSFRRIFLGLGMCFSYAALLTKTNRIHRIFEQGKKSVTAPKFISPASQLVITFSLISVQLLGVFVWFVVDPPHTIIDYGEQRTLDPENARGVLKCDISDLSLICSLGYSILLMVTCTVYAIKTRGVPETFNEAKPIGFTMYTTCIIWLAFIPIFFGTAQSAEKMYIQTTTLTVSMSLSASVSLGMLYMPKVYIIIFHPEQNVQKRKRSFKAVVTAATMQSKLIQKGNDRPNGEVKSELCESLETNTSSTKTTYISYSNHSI

| Compound | z-score |
| --- | --- |
| O=C(CSc1nnc(NC(=O)C2CCC2)s1)Nc1ccc(N2CCOCC2)cc1 | -0.322 |
| Cc1ccc(C(=O)Nc2cnc3ccccn3c2=O)cc1 | 4.27 (active) |
| CNC(=O)CSc1nnnn1CCCOC | 0.0742 |
| Cc1ccc(-c2ccnc(=S)[nH]2)cc1 | 0.997 |
| O=C(Cn1cnc2c(nnn2Cc2ccc(F)cc2)c1=O)N1CCN(c2ccccc2)CC1 | -0.0198 |
| COc1ccc(C(=O)C2CCN(S(=O)(=O)c3ccc4c(c3)OCCO4)CC2)cc1 | 0.21 |
| CCn1c(SCc2nc(-c3ccccc3)no2)nnc1-c1ccco1 | -0.421 |
| CCc1ccc(-c2nc(NC(=S)NC(=O)c3cccs3)sc2C)cc1 | 0.595 |
| Cc1ccc(NC(=S)NCc2ccccc2)cc1[N+](=O)[O-] | 3.51 (active) |
| O=C(O)/C=C/C(=O)Nc1ccccc1C(=O)Nc1ccccc1 | 0.317 |
| CN(C)c1ccc(N=Nc2ccccc2C(=O)OCC(=O)NC2CCCC2)cc1 | -0.235 |
| CCc1ccc(C(=O)CSC2=C(C#N)C(c3ccco3)C(C(C)=O)=C(C)N2)cc1 (centres undefined) | -0.295 |
| O=C(Nc1nc(-c2ccccc2)cs1)c1cccs1 | -0.61 |
| CSc1ccc(/C=N/NC(=O)c2sccc2C)cc1 | -0.312 |
| C=CCN1C(=O)/C(=C2/Sc3ccccc3N2C)SC1=Nc1c(C)n[nH]c1C | 3.97 (active) |
| CCCCCCCC1CC(CSC(=N)N)OC1=O (centres undefined) | 5.96 (active) |
| CN(C)CCC1Sc2ccccc2Oc2ccccc21 (centres undefined) | 1.77 |
| CCOc1ccc(-c2nnn(CC(=O)NCc3ccco3)n2)cc1 | 0.0502 |
| CCOC(=O)c1ccc(N2C(=O)CC(N3CCC(O)(c4ccc(Cl)cc4)CC3)C2=O)cc1 (centres undefined) | 0.433 |
| O=C(Cc1cccs1)Nc1nc2c(ccc3ccccc32)s1 | 0.34 |
| CCOC(=O)N1CCN(C(=O)CCCn2c(=S)[nH]c3ccc(Br)cc3c2=O)CC1 | 1.24 |
| BrC(/C=N/Nc1nc(N2CCOCC2)nc(N2CCOCC2)n1)=C/c1ccccc1 | -0.171 |
| COc1ccc(-c2nnn(CC(=O)N3CCN(c4ccccc4OC)CC3)n2)cc1 | -0.289 |
| Cc1onc(-c2ccccc2)c1C(=O)Nc1nc2c(s1)CCCC2 | 0.165 |
| N=C(CC1CC(=O)NC(=O)C1)C1=C(O)CCCC1=O | 2.31 |
| O=C(COc1ccc(S(=O)(=O)NC2CCCCC2)cc1)NCc1cccnc1 | -0.589 |
| Cc1c(NC(=O)C2CC=CCC2C(=O)O)c(=O)n(-c2ccccc2)n1C (centres undefined) | 2.16 |
| O=C(NNC(=S)NC(=O)c1ccccc1[N+](=O)[O-])c1ccccc1Cl | -0.333 |
| CC1(C)CC(=O)C2=C(C1)Nc1ccccc1NC2c1nc2ccccc2[nH]1 (centres undefined) | -0.113 |
